Experimental findings from PubChem BioAssay (NCATS) are described below.

Inconclusive results are not listed. A number with no mark means an inactive call. The source made the active and inactive calls. Calls follow the shape of the full dose curve; tested in HEK293 reporter line.
% is scaled to controls: 0 for no effect and ±100 for the full control effect; potency is read from the fitted curve at half-maximal effect.

This test in a line: qHTS for Inhibitors of the Functional Ribonucleoprotein Complex (vRNP) of Lassa (LASV) Arenavirus: Viability assay - alamar blue signal for LASV Primary Screen (AID 1347083). Also: nearly all actives have a fitted effect of over 80% in size. The settings on record: cell viability, alamar blue fluorescence (LASV minigenome counter-screen); series mostly up to 57.5 µM; activity change, negative = reduced viability: at the top concentration. (Quantitative high-throughput screening tests each substance at several concentrations.)
Turning to `C#C[C@]1(O)C=C[C@@H]2[C@@H]3CCC4=CC(=O)CC[C@@H]4[C@H]3CC[C@@]21CC`, the “activity change, negative = reduced viability” value was -1.3%.
Same read-out and setting: the result for `Cc1cc(O)ccc1Cl` reads 0.281%.
Still for that read-out and setting: the result for `COc1cccc2c1[C@]13CCN(CC4CC4)[C@H](C2)[C@]1(OC)CCC(=O)C3` reads 1.17%.
Still for that read-out and setting: with `CCCCOC(=O)c1ccccc1C(=O)OCc1ccccc1` the figure was 8.52% [at 115 µM]; with `CCCN1CCO[C@@H]2c3cc(O)ccc3OC[C@@H]21`, 0.159%.
For `CC1(N2CCC(n3c([C@@H]4CCCNC4)nc4ccccc43)CC2)CCCCCCC1`, the “activity change, negative = reduced viability” value is -31.9%.
Same read-out and setting: the result for `COc1cc2cc(c1Cl)N(C)C(=O)C[C@H](OC(=O)C(C)C)[C@]1(C)O[C@H]1[C@H](C)[C@@H]1C[C@@](O)(NC(=O)O1)[C@H](OC)C=CC=C(C)C2` reads -95.2%; that for `CN(C)NC(=O)CCC(=O)O`, -34.4%; that for `CS(=O)(=O)c1ccc(C(=O)C2C(=O)CCCC2=O)c([N+](=O)[O-])c1`, -6.56% [at 115 µM].
Still for that read-out and setting: with `C#CC1(O)CCC2C3CCC4=CC(=O)CCC4(C)C3CCC21C` (stereo not given) the figure was -3.11%; with `CCN1C[C@]2(OC(=O)c3ccccc3NC(C)=O)CC[C@H](OC)[C@@]34[C@H]5CC6[C@@H](OC)C[C@](O)(C(C[C@@H]23)[C@@H]14)[C@@]5(O)[C@@H]6OC`, 6.56%.
On the same count and under the same terms, the result for `CC(C)(C)NC[C@H](O)c1ccc(O)cc1Cl` reads -6.43%; that for `COC(C)(C)CCCC(C)C/C=C/C(C)=C/C(=O)OC(C)C` (stereo not given), -1.57%.
Take `CC(=Cc1csc(C)n1)[C@@H]1C[C@H]2O[C@@H]2CCC[C@H](C)[C@@H](O)[C@@H](C)C(=O)C(C)(C)[C@@H](O)CC(=O)O1`: the “activity change, negative = reduced viability” value was -120%.
In the case of `Cc1[nH]nc2ccc(-c3cncc(OC[C@@H](N)Cc4c[nH]c5ccccc45)c3)cc12`, the Potency was 172 nM (active).
On to `CCOP(=O)(NC(C)C)Oc1ccc(SC)c(C)c1` (stereo not given), for which the “activity change, negative = reduced viability” value was 8.78% [at 115 µM].
On the same count and under the same terms, with `O=[N+]([O-])c1ccc([As](=O)(O)O)cc1` the figure was -5.62%; with `OCCCBr`, 8.33% [at 115 µM]; with `O=[N+]([O-])/N=C1\NCCN1Cc1ccc(Cl)nc1`, 4.09%.
Still for that read-out and setting: the result for `Nc1c(Cl)c(Cl)c(Cl)c(Cl)c1Cl` reads 8.72% [at 115 µM].
